# Activity calls are given as the source filed them.
# Key:
# [1] = tested on: Plasmodium falciparum Sir2 (PF13_0152, Sir2A); assay: pfSir2 binders on small-molecule microarrays, primary screen, biochemical, small-molecule microarray, 635 nm fluorescence (AID 1098); conditions: small-molecule microarray binding, fluorescence 635 nm; higher = more signal;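 further: score merges spot fluorescence intensity with its signal-to-noise ratio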
# [2] = small-molecule microarray binders of probe aDKK1, primary screen, biochemical, biotinylated probe, 635/667 nm fluorescence (AID 1099); conditions: higher = more signal;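 further: score merges 667nm spot fluorescence with signal to noise across triplicate slides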
# [3] = small-molecule microarray binders of probe aCHRDL2, primary screen, biochemical, biotinylated probe, 635/667 nm fluorescence (AID 1100); conditions: higher = more signal
# [4] = splicing luciferase reporter signal modulators, primary screen, spliceosome inhibition project, cell-based, HEK293, splice +/- reporter (AID 1101); conditions: luminescence, 24 h, higher = more signal, called active from +8 up or from −8 down;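 further: HEK293 cells carrying a splicing-competent luciferase reporter gene; test concentration not given here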
# [5] = target: Fibroblast growth factor 10 (Homo sapiens) (UniProt O15520); assay: FGF10 binders on small-molecule microarrays, primary screen, biochemical, small-molecule microarray, 635 nm fluorescence (AID 1102); conditions: FGF10 binding, fluorescence 635 nm, higher = more signal
# [6] = tested on: glycogen synthase kinase-3 (GSK3A per assay name; protocol says GSK3B); assay: GSK3 binders on small-molecule microarrays, primary screen, biochemical, small-molecule microarray, 635 nm fluorescence, GSK3A (AID 1103); conditions: small-molecule microarray binding, fluorescence 635 nm; higher = more signal; further: the record names both GSK3A and GSK3B
# [7] = target: Epidermal growth factor receptor (Homo sapiens) (UniProt P00533); assay: EGFR binders on small-molecule microarrays, primary screen, biochemical, small-molecule microarray, 635 nm fluorescence (AID 1104); conditions: EGFR binding, higher = more signal;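 further: score merges 667 nm emission intensity with spot signal to noise over triplicate slides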
# [8] = target: Follistatin-related protein 3 (Homo sapiens) (UniProt O95633); assay: FSTL3 binders on small-molecule microarrays, primary screen, biochemical, small-molecule microarray, 635 nm fluorescence (AID 1105); conditions: FSTL3 binding, higher = more signal;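 further: score merges emission near 667 nm and signal to noise per printed spot across three slides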
# [9] = target: Dickkopf-related protein 1 (Homo sapiens) (UniProt O94907); assay: DKK1 binders on small-molecule microarrays, primary screen, biochemical, small-molecule microarray, 635 nm fluorescence scan (AID 1106); conditions: DKK1 binding, higher = more signal;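 further: score merges emission near 667 nm with signal to noise over three replicate slides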
# [10] = tested on: Inhibin beta A chain (activin A); assay: INHBA (activin A) binders on microarrays, primary screen, biochemical, small-molecule microarray, 635 nm fluorescence scan (AID 1107); conditions: small-molecule microarray binding, higher = more signal;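 further: mouse activin A protein probed at 4.33 µg/mL on printed slides; score merges bound-protein fluorescence near 667 nm with spot signal-to-noise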
# [11] = tested on: Human papillomavirus type 1a protein E7 (residues 44-93); assay: HPV1a E7 fragment binders on microarrays, primary screen, biochemical, small-molecule microarray, residues 44-93, 635 nm fluorescence (AID 1108); conditions: small-molecule microarray binding, fluorescence 635 nm; higher = more signal;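 further: E7 fragment applied at 1 µg/mL in TBST for 1 h at 4 C; score combines spot fluorescence with its signal to noise ratio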
# [12] = modulators of HCV replicon luciferase signal, primary screen, HCV replication inhibitor project, Huh7 cells, luciferase reporter (AID 1109); conditions: 48 h, higher = more signal;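 further: huh7 hepatoma cells harbouring a luciferase neomycin HCV replicon reporter; luciferase luminescence as measure of HCV replicon replication; test concentration not given here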
# [13] = target: Left-right determination factor 2 (Homo sapiens) (UniProt O00292); assay: LEFTY2 binders on small-molecule microarrays, primary screen, biochemical, small-molecule microarray, 635 nm fluorescence scan (AID 1110); conditions: LEFTY2 binding, higher = more signal
# [14] = target: Calmodulin-1 (Homo sapiens) (UniProt P0DP23); assay: CALM1 binders on microarrays, EGTA buffer, profiling panel, biochemical, small-molecule microarray, Cy5-labelled CALM1 (AID 1111); conditions: Cy5-CALM1 binding fluorescence, higher = more signal;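 further: labelled calmodulin applied in Tris saline Tween buffer holding calcium plus EGTA and DTT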
# [15] = target: Calmodulin-1 (Homo sapiens) (UniProt P0DP23); assay: calcium-bound CALM1 binders on microarrays, profiling panel, artefact control for SMM control-protein annotation, biochemical, small-molecule microarray, Cy5-labelled CALM1, plus calcium (AID 1112); conditions: Cy5-CALM1 binding fluorescence, higher = more signal;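 further: score merges spot fluorescence with signal to noise from triplicate slides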
# [16] = small-molecule microarray binders of probe aWnt5a, primary screen, biochemical, biotinylated probe, 635/667 nm fluorescence (AID 1113); conditions: higher = more signal;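 further: score merges 667 nm fluorescence intensity with signal-to-noise per printed feature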
# [17] = small-molecule microarray binders of probe aShh, primary screen, biochemical, biotinylated probe, 635/667 nm fluorescence (AID 1114); conditions: higher = more signal;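 further: probe is biotin-labelled aShh protein from a stem cell growth factor screen; measures binding of labelled protein to compounds printed on the slide; score merges feature fluorescence at 667 nm with signal-to-noise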
# [18] = small-molecule microarray binders of probe aNog, primary screen, biochemical, biotinylated probe, 635/667 nm fluorescence (AID 1115); conditions: higher = more signal;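 further: probe is biotinylated aNog protein used at 0.15 µg/mL for 1 h at 4 C; z-score combines 667 nm fluorescence of each spot with its signal to noise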
# [19] = target: Torsin-1A-interacting protein 1 (Homo sapiens) (UniProt Q5JTV8); assay: LAP1 binders from COS7 cell lysate, primary screen, small-molecule microarray, 635/667 nm fluorescence (AID 1116); conditions: COS7-hLAP1 lysate binding, 635 nm fluorescence, higher = more signal
# [20] = target: Alpha-bungarotoxin (Bungarus multicinctus) (UniProt P60615); assay: alpha-bungarotoxin binders on microarray, profiling panel, artefact control for SMM control protein annotation, biochemical, small-molecule microarray, Alexa647 label, 635/667 nm fluorescence (AID 1117); conditions: alpha-BTX-A647 binding fluorescence, higher = more signal
# Alpha-bungarotoxin (Bungarus multicinctus), sequence (P60615 whole entry, looked up): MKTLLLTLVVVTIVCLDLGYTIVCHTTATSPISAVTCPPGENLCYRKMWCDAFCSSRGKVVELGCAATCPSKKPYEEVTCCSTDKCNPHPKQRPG
# Follistatin-related protein 3 (Homo sapiens), sequence (O95633 whole entry, looked up): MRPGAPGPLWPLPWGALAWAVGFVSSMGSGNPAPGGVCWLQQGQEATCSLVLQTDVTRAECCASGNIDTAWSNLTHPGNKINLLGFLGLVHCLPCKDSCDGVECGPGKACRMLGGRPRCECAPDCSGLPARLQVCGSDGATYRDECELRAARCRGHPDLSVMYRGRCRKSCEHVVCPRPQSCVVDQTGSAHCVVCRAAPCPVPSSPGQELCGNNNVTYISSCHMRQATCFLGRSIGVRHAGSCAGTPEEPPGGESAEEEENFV
# Left-right determination factor 2 (Homo sapiens), sequence (O00292 whole entry, looked up): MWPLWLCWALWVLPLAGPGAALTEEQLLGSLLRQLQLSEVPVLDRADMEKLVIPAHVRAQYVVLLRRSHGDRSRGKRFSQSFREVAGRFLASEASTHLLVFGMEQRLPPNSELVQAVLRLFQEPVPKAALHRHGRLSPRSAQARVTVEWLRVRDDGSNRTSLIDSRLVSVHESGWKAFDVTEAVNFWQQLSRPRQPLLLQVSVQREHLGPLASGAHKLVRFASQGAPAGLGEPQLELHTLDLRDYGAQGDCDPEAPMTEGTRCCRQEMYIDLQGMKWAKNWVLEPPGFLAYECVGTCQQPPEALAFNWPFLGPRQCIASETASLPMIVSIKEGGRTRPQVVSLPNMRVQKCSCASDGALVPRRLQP
# Dickkopf-related protein 1 (Homo sapiens), sequence (O94907 whole entry, looked up): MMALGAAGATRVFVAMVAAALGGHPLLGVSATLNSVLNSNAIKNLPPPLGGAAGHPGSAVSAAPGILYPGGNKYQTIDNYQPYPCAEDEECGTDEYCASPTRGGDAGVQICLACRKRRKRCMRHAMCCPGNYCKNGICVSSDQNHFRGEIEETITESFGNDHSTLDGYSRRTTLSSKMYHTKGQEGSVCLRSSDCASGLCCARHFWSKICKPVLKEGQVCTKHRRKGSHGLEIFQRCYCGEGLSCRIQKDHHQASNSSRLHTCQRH
# Fibroblast growth factor 10 (Homo sapiens), sequence (O15520 whole entry, looked up): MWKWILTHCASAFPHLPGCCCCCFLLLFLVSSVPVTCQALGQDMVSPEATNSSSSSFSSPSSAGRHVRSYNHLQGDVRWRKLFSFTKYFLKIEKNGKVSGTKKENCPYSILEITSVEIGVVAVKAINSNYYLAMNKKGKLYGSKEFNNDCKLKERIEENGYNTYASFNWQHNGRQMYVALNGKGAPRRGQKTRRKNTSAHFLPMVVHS
# Epidermal growth factor receptor (Homo sapiens), sequence (P00533 whole entry, looked up): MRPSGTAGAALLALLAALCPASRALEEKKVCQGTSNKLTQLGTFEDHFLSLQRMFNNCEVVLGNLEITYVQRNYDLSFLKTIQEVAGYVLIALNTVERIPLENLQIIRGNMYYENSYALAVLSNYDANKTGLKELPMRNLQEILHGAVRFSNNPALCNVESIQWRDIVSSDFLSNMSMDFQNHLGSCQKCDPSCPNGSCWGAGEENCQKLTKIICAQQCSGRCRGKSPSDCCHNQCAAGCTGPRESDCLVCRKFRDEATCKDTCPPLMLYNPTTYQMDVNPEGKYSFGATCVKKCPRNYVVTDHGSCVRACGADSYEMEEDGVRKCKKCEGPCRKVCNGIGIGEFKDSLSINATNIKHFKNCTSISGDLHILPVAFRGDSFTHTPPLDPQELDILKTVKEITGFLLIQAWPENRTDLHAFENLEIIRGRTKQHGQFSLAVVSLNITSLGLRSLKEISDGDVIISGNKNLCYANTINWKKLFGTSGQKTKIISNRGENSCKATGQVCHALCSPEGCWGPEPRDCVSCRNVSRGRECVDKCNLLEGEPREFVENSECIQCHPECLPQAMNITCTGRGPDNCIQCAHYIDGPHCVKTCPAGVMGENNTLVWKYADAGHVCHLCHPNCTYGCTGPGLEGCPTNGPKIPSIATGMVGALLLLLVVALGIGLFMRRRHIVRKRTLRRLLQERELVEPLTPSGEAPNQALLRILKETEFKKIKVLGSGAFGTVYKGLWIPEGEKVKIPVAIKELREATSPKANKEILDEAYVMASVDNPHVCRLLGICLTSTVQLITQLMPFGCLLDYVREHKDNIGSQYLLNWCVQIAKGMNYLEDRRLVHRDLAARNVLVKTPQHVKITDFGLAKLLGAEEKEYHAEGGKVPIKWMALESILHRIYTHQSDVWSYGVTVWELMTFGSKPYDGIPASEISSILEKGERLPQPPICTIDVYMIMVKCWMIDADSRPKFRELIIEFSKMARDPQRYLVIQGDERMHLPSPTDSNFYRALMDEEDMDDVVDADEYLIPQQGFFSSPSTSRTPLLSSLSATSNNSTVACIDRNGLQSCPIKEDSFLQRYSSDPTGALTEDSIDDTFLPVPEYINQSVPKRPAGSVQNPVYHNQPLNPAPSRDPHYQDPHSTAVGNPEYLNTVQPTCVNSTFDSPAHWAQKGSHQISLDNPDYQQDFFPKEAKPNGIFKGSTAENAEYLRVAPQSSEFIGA
# Torsin-1A-interacting protein 1 (Homo sapiens), sequence (Q5JTV8 whole entry, looked up): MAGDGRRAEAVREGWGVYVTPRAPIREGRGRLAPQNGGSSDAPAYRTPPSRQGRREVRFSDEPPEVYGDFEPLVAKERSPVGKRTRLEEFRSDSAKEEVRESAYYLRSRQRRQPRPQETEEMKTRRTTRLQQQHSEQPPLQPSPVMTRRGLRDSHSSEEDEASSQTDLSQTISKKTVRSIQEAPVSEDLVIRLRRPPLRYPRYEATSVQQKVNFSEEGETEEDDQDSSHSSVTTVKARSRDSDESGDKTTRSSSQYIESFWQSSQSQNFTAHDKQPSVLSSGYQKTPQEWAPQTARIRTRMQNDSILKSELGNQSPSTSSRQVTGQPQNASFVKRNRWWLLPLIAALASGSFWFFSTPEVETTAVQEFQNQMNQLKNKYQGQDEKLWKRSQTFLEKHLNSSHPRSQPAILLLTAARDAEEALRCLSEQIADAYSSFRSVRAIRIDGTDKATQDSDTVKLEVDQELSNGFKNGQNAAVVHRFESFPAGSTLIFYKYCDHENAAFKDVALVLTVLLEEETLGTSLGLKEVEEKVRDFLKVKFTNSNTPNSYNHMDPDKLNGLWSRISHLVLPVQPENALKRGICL
Structure (SMILES),composite z-score [1],composite z-score [2],composite z-score [3],z-score [4],composite z-score [5],composite z-score [6],composite z-score [7],composite z-score [8],composite z-score [9],composite z-score [10],composite z-score [11],z-score [12],composite z-score [13],composite z-score [14],composite z-score [15],composite z-score [16],composite z-score [17],composite z-score [18],composite z-score [19],composite z-score [20]
COCCOC(=O)N1C(=O)[C@@]2(c3cc(C#Cc4ccc(OC)cc4)ccc31)[C@H](c1ccc(O)cc1)N1[C@H](c3ccccc3)[C@H](c3ccccc3)OC(=O)[C@H]1[C@@H]2C(=O)N1CCCCCCC1,0.447,1.81,1.36,1.5 (inactive),0.506,-0.151,-0.191,0.859,0.423,1.31,0.699,-0.48,0.187,1.54,0.946,-0.151,0.199,1.48,2.14,0.63
O=C1C2C=CC(C(O)c3ccc(F)cc3)N(n3cnnc3)C2C(=O)N1Cc1ccccc1 (stereo not given),-0.284,0.158,0.384,-0.284 (inactive),-0.429,-0.858,-0.273,-0.0469,-0.44,1.12,-0.305,-0.574,-0.856,-0.171,0.451,-0.0781,-0.203,0.146,0.419,-0.39
CC(C)C[C@@H]1NC(=O)[C@@H]2C[C@H](C(=O)NCCCCN(C)C)[C@H](c3cccc(OCCO)c3)N2C1=O,1.66,-0.224,0.0176,-0.464 (inactive),-0.272,-1.24,-0.0053,-0.135,0.212,0.266,0.314,-0.138,-0.113,0.0053,-0.0276,-0.221,-0.138,-0.313,-0.249,-0.555
[N-]=[N+]=NCc1ccccc1C[C@@]1(C(=O)N2CCCCC2)N=C(c2ccc(OCCCO)cc2)O[C@@H]1c1ccccc1,0.884,0.542,0.751,-0.422 (inactive),0.384,0.0635,-0.451,-0.281,-0.849,1.05,0.785,-3.35,-1.01,1.28,0.958,0.0141,-0.325,0.46,2.15,1
COCCOC(=O)N1C(=O)[C@@]2(c3cc(C#CC4=CCCCC4)ccc31)[C@H](c1ccc(O)cc1)N1[C@H](c3ccccc3)[C@H](c3ccccc3)OC(=O)[C@H]1[C@@H]2C(=O)N1CCN(c2ncccn2)CC1,-0.0148,-0.222,0.649,-0.297 (inactive),-0.769,-0.858,-1.04,-1.85,-1.22,-0.918,-0.444,-0.131,-0.742,-0.676,0.451,-0.195,-0.138,-0.445,-0.201,-1.11
CCOC(=O)[C@H]1[C@@H]2C(=O)N3CCC[C@H]3[C@H](O[Si](C(C)C)(C(C)C)C(C)C)[C@H]2C=C2CCN(S(=O)(=O)c3ccc(C)cc3)C[C@H]21,0.779,-0.341,-0.535,-1.73 (inactive),1,0.938,0.586,0.766,0.593,0.141,1.28,-3.6,0.637,0.791,-0.185,-0.0379,0.0815,-0.709,0.694,0.962

# Source: PubChem BioAssay
